The record followed here is PubChem BioAssay (NCATS).

Molecules are shown by their SMILES. “And” between values parts separate entries of the source, which are not always exact repeats. Equal values may be shown once. Results filed as inconclusive are left out. The source made the active and inactive calls. Unless noted, the call rests on the fitted dose curve; in most records, active means well fitted curve in the direction sought with a large enough effect; inconclusive means small, poorly fitted or top-dose-only effect, or another doubt; inactive means no such curve, though single readings can be large; an effect the other way counts as inactive or inconclusive. Bounds are passed on as bounds.

Experiment [1] in a line: Cell Viability - Jurkat (AID 426;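 active means dose-dependent loss of cell ATP signal giving a full or clear fitted curve, ranked by lower potency value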; further: potency means the concentration at half of the fitted maximal effect). To be noted: qHTS. A digest of the protocol: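 Cytotoxicity was scored as loss of cellular ATP, measured by luciferase-based luminescence, in Jurkat clone E6-1 cells after 40 h compound treatment; tamoxifen and doxorubicin served as positive controls.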
A general note: In qHTS, concentration-response curves come from the screen itself.

Experiment [2] can be described thus: Cell Viability - Hek293 (AID 427;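 active means compounds whose dose-response curve shows a full or clear partial loss of cell viability, called from curve shape rather than a numeric limit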;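 further: potency means the concentration at half of the fitted maximal effect; cells exposed to compound for 40 hours at 37 °C before reading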). Conditions: qHTS. A digest of the protocol: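 HEK293 cells in complete medium were exposed to compound for 40 hr at 37 °C, then cellular ATP was read by CellTiter-Glo luminescence. Data were normalized to DMSO (basal) and 100 uM tamoxifen (100% inhibition), and AC50 came from Hill fits.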
Experiment [3] is described as follows: Cell Viability - HepG2 (AID 433; calls by dose curve; further: potency means the concentration at half of the fitted maximal effect). Conditions: qHTS. The procedure, abridged: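 Cytotoxicity is scored as loss of intracellular ATP in HepG2 cells exposed to compounds for 40 h. Concentration-response curves, normalized to DMSO and 100 uM tamoxifen, give AC50 values.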
Experiment [4] can be described thus: Cell Viability - HUV-EC-C (AID 542). Further: on the % scale 0 is the no-effect control and ±100 the full control effect; nearly all actives have a fitted effect of over 35% in size. Conditions: HUV-EC-C endothelial cell viability, qHTS; series mostly up to 92.2 µM. The procedure, abridged:
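Concentration-dependent ATP loss in HUV-EC-C cells is the measure. Exposure lasts 40 hr at 37 °C; luminescence follows CellTiter-Glo addition, and Hill fits give AC50.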

Experiment [5] can be described thus: Cell Viability - H-4-II-E (AID 543). Further: nearly all actives have a fitted effect of over 35% in size. Further: potency means the concentration at half of the fitted maximal effect. To be noted: H-4-II-E rat hepatoma viability; series mostly up to 92.2 µM. A digest of the protocol: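 AC50 from Hill-modelled qHTS concentration-response curves. H-4-II-E rat hepatoma cells in complete medium, 40 hr exposure at 37 °C, viability by CellTiter-Glo ATP luminescence.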
Experiment [6] in a line: Cell Viability - SH-SY5Y (AID 544). Further: nearly all actives have a fitted effect of over 55% in size. Further: potency means the concentration at half of the fitted maximal effect. To be noted: SH-SY5Y neuroblastoma cell viability; series mostly up to 92.2 µM. The procedure, abridged: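 Quantitative HTS in SH-SY5Y neuroblastoma cells, 40 hr treatment at 37 °C, ATP content by luciferase luminescence; AC50 from Hill fits.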
Experiment [7] in a line: Cellular Toxicity (caspase-3) SHSY5Y (AID 657). Conditions: SH-SY5Y caspase-3 activation, DMSO zero, 10 µM staurosporine = 100%; series mostly up to 91.7 µM. A digest of the protocol: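 Cells plated and incubated 5 h at 37 °C, dosed over a concentration range, incubated 16 h, then given Caspase-Glo 3/7 reagent for 1 h at room temperature before luminescence reading. Staurosporine (10 uM) defined full stimulation.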

A short description of experiment [8]: Cellular Toxicity (caspase-3) SK-N-SH (AID 661). To be noted: SK-N-SH caspase-3 activation, qHTS, DMSO as zero, staurosporine as full; series mostly up to 91.7 µM. The procedure, abridged: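 Apoptosis readout in SK-N-SH neuroblastoma: Caspase-Glo 3/7 luminescence following 16 hr treatment in complete culture medium. Normalization used DMSO and 10 uM staurosporine controls.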

Experiment [9] can be described thus: Cellular Toxicity (caspase-3) H-4-II-E (AID 663).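 Further: cells exposed to compound for 16 hr before readout.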 Conditions: H-4-II-E rat hepatoma; Potency: caspase-3 activation; series mostly up to 92.2 µM. The procedure, abridged:
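H-4-II-E rat hepatoma, 1500 cells/well, 5 hr settle at 37 °C; compound 16 hr, 37 °C, complete medium; Caspase-Glo 3/7, 20 min RT; luminescence. DMSO = 0%, 100 uM tamoxifen = 100%; Hill-equation AC50.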

Experiment [10] in a line: Cellular Toxicity (caspase-3) N2a (AID 665).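 Further: compound exposure lasted 16 h at 37 °C before readout.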 To be noted: N2a cells, luminescence, normalized: DMSO 0%, 10 µM staurosporine 100%; series mostly up to 92.2 µM. The procedure, abridged:
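Concentration-response qHTS: compound-induced caspase-3/7 luminescence in N2a cells (16 h, 37 °C), relative to DMSO and 10 uM staurosporine controls; AC50 obtained using the standard Hill equation.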

The nature of experiment [11]: Cellular Toxicity (caspase-3) NIH 3T3 (AID 666).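 Further: caspase signal read after 16 h compound exposure; 0% = DMSO basal and 100% = 100 µM tamoxifen stimulation.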 To be noted: NIH 3T3 caspase-3 activation, apoptosis/toxicity, 0% DMSO, 100% is 100 µM tamoxifen; series mostly up to 92.2 µM. A digest of the protocol:
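Activity: caspase-3/7 induction, NIH 3T3 cells, 16 hr treatment at 37°C, luminescent Caspase-Glo detection; AC50 via Hill equation.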

A short description of experiment [12]: MultiTox-Fluor Cytotoxicity Assay - LYMP1-001 - Dead Cells (AID 946). Further: potency means the concentration at half of the fitted maximal effect. Conditions: LYMP1-001 lymphoblastoid cells, dead-cell protease fluorescence; series mostly up to 92.2 µM. The procedure, abridged:
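LYMP1-001 lymphoblastoid cells (2500/well) treated 16 h at 37 C. Dead-cell protease cleavage of bis-AAF-R110 read at Ex/Em 485/520. Normalized to DMSO and 15 uM tetraoctylammonium bromide; AC50 from Hill fits.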

Experiment [13] can be described thus: Cell Viability - LYMP1-002 - Assay at 16 hr (AID 948). Further: potency means the concentration at half of the fitted maximal effect. Conditions: LYMP1-002 lymphoblastoid cell viability; series mostly up to 92.2 µM. The procedure, abridged: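 Acute cytotoxicity is scored as a concentration-dependent fall in intracellular ATP in a human lymphoblastoid line (LYMP1-002) after 16 hr compound exposure at 37 C, measured by luciferase luminescence.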

Experiment [14] can be described thus: MultiTox-Fluor Cytotoxicity Assay - LYMP1-002 - Live Cells (AID 955). Further: potency means the concentration at half of the fitted maximal effect. To be noted: LYMP1-002 lymphoblastoid live-cell protease fluorescence viability; series mostly up to 46.1 µM. The procedure, abridged:
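In this qHTS viability format, lymphoblastoid cells (LYMP1-002, human) received compound for 16 hr at 37 C. Fluorogenic GF-AFC cleavage by viable cells was detected at 405/510 nm after 1 h at room temperature.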

Experiment [15] is described as follows: MultiTox-Fluor Cytotoxicity Assay - LYMP1-003 - Dead Cells (AID 961). Further: nearly all actives have a fitted effect of over 70% in size. Further: potency means the concentration at half of the fitted maximal effect. Conditions: LYMP1-003 lymphoblastoid cells, dead-cell protease fluorescence; series mostly up to 92.2 µM. A digest of the protocol:
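LYMP1-003 human lymphoblastoid cells (2500/well) exposed to compound 16 h at 37 C in complete medium; dead-cell protease read with bis-AAF-R110 fluorescence (Ex/Em 485/520) after 60 min at room temperature. Normalized to DMSO and 15 uM tetraoctylammonium bromide; AC50 from Hill fit.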

A short description of experiment [16]: Cell Viability - LYMP2-003 (AID 965).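 Further: cells exposed to compounds for 24 h before reading; nearly all actives have a fitted effect of over 50% in size.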 Further: potency means the concentration at half of the fitted maximal effect. To be noted: LYMP2-003 lymphoblastoid cell viability; series mostly up to 92.2 µM. A digest of the protocol: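 Acute cytotoxicity is scored as a concentration-dependent drop in intracellular ATP, measured by luciferase luminescence in human lymphoblastoid cells treated for 24 hours at 37 C. AC50 values derive from Hill-equation modelling.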

The nature of experiment [17]: Cell Viability - LYMP2-020 (AID 986).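 Further: cells exposed to compound for 24 h at 37 °C; nearly all actives have a fitted effect of over 55% in size.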 Further: potency means the concentration at half of the fitted maximal effect. To be noted: series mostly up to 92.2 µM. A digest of the protocol:
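Cells at 2500 per well receive a 24 hr compound exposure at 37 C. Viability is measured as ATP-dependent luciferase luminescence, with AC50 modeled from qHTS concentration-response curves.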

Experiment [18] can be described thus: Cell Viability - LYMP2-022 (AID 987). Further: nearly all actives have a fitted effect of over 55% in size. Further: potency means the concentration at half of the fitted maximal effect. To be noted: LYMP2-022 lymphoblastoid cell viability; series mostly up to 92.2 µM. A digest of the protocol:
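In this qHTS cytotoxicity screen, compound titrations were incubated 24 hr at 37 C with human lymphoblastoid cells in complete medium. Luciferase-based ATP luminescence provided the viability signal.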

Experiment [19] can be described thus: Cell Viability - LYMP2-024 (AID 988). Further: nearly all actives have a fitted effect of over 60% in size. Further: potency means the concentration at half of the fitted maximal effect. To be noted: LYMP2-024 lymphoblastoid cell viability; series mostly up to 92.2 µM. The procedure, abridged:
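Cells at 2500 per well received compound for 24 hr after a 5 hr settling period. Viability was scored by CellTiter-Glo luminescence, with AC50 from Hill fits.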

Experiment [20] can be described thus: qHTS assay for small molecule antagonists of retinoid X receptor alpha signaling (AID 588546).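 Further: cells stimulated with 9-cis-retinoic acid as agonist; on the % scale 0 is the no-effect control and ±100 the full control effect.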 Conditions: HEK293T RXRa-UAS-bla, beta-lactamase ratio, antagonist mode; measured here: W530 green channel, cytotoxicity proxy. A digest of the protocol:
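Beta-lactamase reporter inhibition, read as CCF4 fluorescence ratio (ex 405, em 460/530 nm) after 2 h at RT. HEK293T UAS-bla cells, 2500/well, were stimulated with 9-cis-RA at 500 or 100 nM final alongside test compound for 18 h at 37 C.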

For `c1ccc2c(c1)[nH]c1ccccc12`, the Potency in experiment [1], in experiment [2] and in experiment [3] was > 92 µM (inactive) each time. Further, the result in experiment [4], in experiment [7], in experiment [8], in [10] and in [11] was inactive. For the same compound, the Potency entry in [5], in experiment [6], in experiment [9], in experiment [12], in experiment [13] and in [14] was “inactive” in each case. Moreover, the Potency result in experiment [15], in experiment [16], in experiment [17], in experiment [18] and in [19] was “inactive” throughout. In experiment [20], the max response is -0.129% and 3.48%.
Regarding `Nc1ccc(S(=O)(=O)O)cc1`, the Potency in [1], in experiment [2] and in [3] was > 92 µM (inactive) in each case. The outcome in experiment [4], in experiment [7], in experiment [8], in experiment [10] and in experiment [11] was inactive. Also, the Potency entry in [5], in experiment [6], in experiment [9], in experiment [12], in experiment [13] and in [14] was “inactive” each time. The Potency entry in experiment [15], in [16], in experiment [17], in [18] and in [19] was “inactive” in each case. Also, the max response in experiment [20] was -0.278%.
As to `O=C(O)CC(C(=O)O)C(CC(=O)O)C(=O)O` (stereo not given), the Potency in [1], in experiment [2] and in experiment [3] was > 92 µM (inactive) each time. Also, the compound was called inactive in experiment [4], in [7], in experiment [8], in experiment [10] and in [11]. Besides, the Potency result in experiment [5], in experiment [6], in [9], in experiment [12], in [13] and in experiment [14] was “inactive” in each case. Besides, the Potency entry in experiment [15], in experiment [16], in experiment [17], in experiment [18] and in experiment [19] was “inactive” throughout. Moreover, the max response in [20] was 3.1% and -5.42%.
In the case of `C=CCOC(=O)c1ccccc1C(=O)OCC=C`, the Potency in [1], in experiment [2] and in experiment [3] was > 92 µM (inactive) each time. Besides, the compound was called inactive in experiment [4], in experiment [7], in [8], in experiment [10] and in experiment [11]. The Potency entry in experiment [5], in experiment [6], in [9], in experiment [12], in experiment [13] and in experiment [14] was “inactive” throughout. Besides, the Potency entry in experiment [15], in [16], in experiment [17], in experiment [18] and in experiment [19] was “inactive” throughout. In addition, the max response in experiment [20] is -4.9% and -9.66%.
On to `C=CC(=O)OCCOCCOCCOCCOC(=O)C=C`, for which the Potency in [1] is 6.78 µM (active) and 12.4 µM (active); in [2], 24.8 µM (active) and 28.8 µM (active); in experiment [3], > 92 µM (inactive); in [5], 20 µM (active); in [6], 7.94 µM (active) and 12.6 µM (active); in [12], 50.1 µM (active). Also, the Potency in experiment [13] was 31.6 µM (active); in experiment [14], 12.6 µM (active) and 15.8 µM (active); in experiment [15], 20 µM (active) and 25.1 µM (active); in experiment [16], 12.6 µM (active) and 15.8 µM (active); in experiment [17], 12.6 µM (active) and 15.8 µM (active); in experiment [18], 12.6 µM (active). In experiment [19], the Potency is 12.6 µM (active) and 15.8 µM (active). The compound was classed as inactive in experiment [10] and in experiment [11].
Turning to `C/C=C\c1ccc(OC)cc1`, the Potency in [1], in [2] and in [3] was > 92 µM (inactive) each time. For the same compound, the result in experiment [4], in [7], in experiment [8], in experiment [10] and in experiment [11] was inactive. For the same compound, the Potency result in [5], in experiment [6], in experiment [9], in experiment [12], in [13] and in [14] was “inactive” each time. For the same compound, the Potency result in [15], in experiment [16], in experiment [17], in experiment [18] and in [19] was “inactive” each time. Also, the max response in [20] was determined as 1.79%.
